# Results filed as inconclusive are left out. Calls of active or inactive are those of the source. Rule for the calls, unless noted: active = hit-call score of the fitted dose curve at least 0.9, where 1 is the maximum; inactive = score below 0.9.
# Experiments:
# [1] = read-out: CD69, CD69 (gene 969); experiment: BSK_LPS_CD69: BioMAP Diversity Plus: LPS Assay for CD69 Biomarker Activity (AID 2284303); settings: primary human HUVEC with PBMC
# Outline: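 CD69 surface levels were read by ELISA after 24 h chemical treatment of an LPS-stimulated HUVEC plus PBMC co-culture; positive-direction fit against DMSO vehicle.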
# [2] = CCTE_Mundy_HCI_iCellGluta_NOG_NeuriteLength: CCTE's Neurite Outgrowth Assay in iCellGluta cells for Neurite Length, Mundy Lab (AID 2284318; active = hit-call score of the fitted dose curve at least 0.9, where 1 is the maximum)
# Outline: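 Automated high-content imaging of betaIII-tubulin (Alexa Fluor-488) and Hoechst-stained cells gave neurite length, normalized to the DMSO baseline.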
# [3] = test system: IYD (gene 389434); experiment: CCTE_GLTED_hIYD: CCTE's human Iodotyrosine Deiodinase (xIYD) Inhibition Assay, Great Lakes Toxicology and Ecology Division (GLTED) Lab (AID 2284317; active = hit-call score of the fitted dose curve at least 0.9, where 1 is the maximum;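 note: cell-free human IYD enzyme made in baculovirus insect cells; iodide freed from monoiodotyrosine measured by cerium arsenite color change at 420 nm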)
# Outline: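 Iodide liberated from monoiodotyrosine by baculovirus-expressed human IYD over 3 h was determined colorimetrically (Sandell-Kolthoff, 420 nm) after Dowex separation; inhibition is loss of signal versus DMSO.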
# [4] = IUF_NPC2c_oligodendrocyte_migration_120hr: Leibniz Research Institute for Environmental Medicine (IUF) 120-hour Neural Progenitor Cell Migration Assay for Oligodendrocyte Migration (NPC2c) (AID 2284297);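 note: O4-positive oligodendrocyte migration distance divided by radial glia migration distance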
# Outline: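 Human fetal cortex-derived neural progenitor spheres (0.3 mm) were plated on poly-D-lysine/laminin in N2 differentiation medium and exposed to 7 concentrations for 120 h, with half-medium renewal at day 3. Oligodendrocyte migration distance was normalized to radial glia migration, relative to DMSO.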
# [5] = IUF_NPC2a_radial_glia_migration_120hr: Leibniz Research Institute for Environmental Medicine (IUF) 120-hour Neural Progenitor Cell Migration Assay for Radial Glia Migration (NPC2a) (AID 2284298)
# Outline: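 Single 0.3 mm primary human fetal-cortex (GW 16-19) NPC spheres were plated on poly-D-lysine/laminin in N2 differentiation medium and exposed from day 0 for 120 h, half-medium refreshed day 3. Migration distance came from Hoechst nuclei-density imaging, relative to DMSO.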
# [6] = IUF_NPC2a_radial_glia_migration_72hr: Leibniz Research Institute for Environmental Medicine (IUF) 72-hour Neural Progenitor Cell Migration Assay for Radial Glia Migration (NPC2a) (AID 2284299)
# Outline: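 Spheres of human primary neural progenitors migrate on poly-D-lysine/laminin under compound exposure at 37C, 5% CO2. The 72 h radial glia migration distance comes from brightfield images, measured manually.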
# [7] = IUF_NPC2b_neuronal_migration_120hr: Leibniz Research Institute for Environmental Medicine (IUF) 120-hour Neural Progenitor Cell Migration Assay for Neuron Migration (NPC2b) (AID 2284300)
# Outline: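 Primary human fetal cortex neural progenitor spheres (0.3 mm) plated on poly-D-lysine/laminin in N2 differentiation medium, exposed 120 h with half-medium refresh at day 3. TUBB3-stained neuron distance from sphere core, normalized to radial glia migration, versus DMSO.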
# [8] = IUF_NPC3_neuronal_differentiation_120hr: Leibniz Research Institute for Environmental Medicine (IUF) 120-hour Neuronal Differentiation Assay (NPC3) (AID 2284301)
# Outline: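 hNPC spheres, PDL/laminin, DMEM/F12 3:1 + 1% N2, 37C, 5% CO2; 7 concentrations + solvent control, 5 d exposure, half-change day 3. Fix 120 h; TUBB3/Hoechst ICC, CNN neuron calling; % neurons vs nuclei, DMSO-normalized.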
# [9] = IUF_NPC4_neurite_length_120hr: Leibniz Research Institute for Environmental Medicine (IUF) 120-hour Neuronal Morphology Assay for Neurite Length (NPC4) (AID 2284302)
# Outline: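 hNPC spheres (0.3 mm, fetal brain GW 16-19) on PDL/laminin, DMEM:F12 3:1 + 1% N2, 37C 5% CO2; 7 concs + solvent control, day 0-5, half medium change d3; fix 120 h, TUBB3 ICC, mean neurite length um vs DMSO.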
# [10] = IUF_NPC5_oligodendrocyte_differentiation_120hr: Leibniz Research Institute for Environmental Medicine (IUF) 120-hour Oligodendrocyte Differentiation Assay (NPC5) (AID 2284304; active = hit-call score of the fitted dose curve at least 0.9, where 1 is the maximum;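 note: primary human fetal neural progenitor spheres plated to migrate and differentiate; share of O4-positive cells among Hoechst nuclei found by CNN image analysis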)
# Outline: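 Primary human fetal (GW 16-19) neural progenitor spheres (0.3 mm) plated on poly-D-lysine/laminin in N2 differentiation medium, exposed from day 0 for 120 h with half-medium refresh at day 3; O4-positive cells as percent of Hoechst nuclei, CNN-identified, versus DMSO.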
# [11] = IUF_NPC4_neurite_area_120hr: Leibniz Research Institute for Environmental Medicine (IUF) 120-hour Neuronal Morphology Assay for Neurite Area (NPC4) (AID 2284305; active = hit-call score of the fitted dose curve at least 0.9, where 1 is the maximum)
# Outline: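 hNPC spheres on PDL/laminin, N2 medium, 37C/5% CO2; dosed day 0, half-medium refresh day 3; fixed 120 h; TUBB3/Hoechst ICC, high-content imaging; neurite area = mean pixels per neuron (nuclei excluded); DMSO baseline, max 0.1%.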
# [12] = IUF_NPC2-5_cytotoxicity_72hr: Cytotoxicity Assessment at 72 hours in the Leibniz Research Institute for Environmental Medicine (IUF) Neural Progenitor Cell Migration and Differentiation Assay for Cytotoxicity (NPC2-5) (AID 2284306; active = hit-call score of the fitted dose curve at least 0.9, where 1 is the maximum;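 note: LDH release into supernatant measured by resorufin fluorescence marking membrane damage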)
# Outline: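 hNPC spheres (0.3 mm), PDL/laminin, DMEM/F12 3:1 + 1% N2; cpd from d0, 7 concs + SC, DMSO max 0.1%; half-medium refresh d3. Readout: supernatant LDH via resorufin fluorescence (RFU), 72 h; gain-of-signal fit.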
# [13] = IUF_NPC2-5_cytotoxicity_120hr: Cytotoxicity Assessment at 120 hours in the Leibniz Research Institute for Environmental Medicine (IUF) Neural Progenitor Cell Migration and Differentiation Assay (NPC2-5) (AID 2284307; active = hit-call score of the fitted dose curve at least 0.9, where 1 is the maximum)
# Outline: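 Human fetal neural progenitor spheres (0.3 mm, GW 16-19 cortex) were plated on poly-D-lysine/laminin in N2 differentiation medium and exposed for 120 h, with half-medium refresh at day 3. LDH release into supernatant was read by resorufin fluorescence.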
# [14] = IUF_NPC2-5_cell_number_120hr: Cell Number Assessment at 120 hours in the Leibniz Research Institute for Environmental Medicine (IUF) Neural Progenitor Cell Migration and Differentiation Assay (NPC2-5) (AID 2284308);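 note: count of Hoechst-stained nuclei in migration zone around plated human neural progenitor spheres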
# Outline: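 Primary human fetal neural progenitor spheres (GW 16-19, 0.3 mm) plated on poly-D-lysine/laminin in N2 differentiation medium, exposed from day 0 for 120 h with half-medium refresh at day 3; Hoechst-positive nuclei counted in migration area versus DMSO control.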
# [15] = IUF_NPC2-5_viability_120hr: Viability Assessment at 120 hours in the Leibniz Research Institute for Environmental Medicine (IUF) Neural Progenitor Cell Migration and Differentiation Assay (NPC2-5) (AID 2284312)
# Outline: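 Human fetal neural progenitor spheres (0.3 mm) plated on poly-D-lysine/laminin in N2 differentiation medium, exposed 120 h with half-medium refresh at day 3. Viability by alamar blue resazurin fluorescence; 7 concentrations, DMSO max 0.1%.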
smiles,measurement,setting,value
C[C@@H]1C[C@H]2[C@@H]3CCC4=CC(=O)C=C[C@]4(C)[C@@]3(F)[C@@H](O)C[C@]2(C)[C@@]1(O)C(=O)COP(=O)(O)O,outcome,[1],inactive
NCC(F)(F)C(F)(F)C(F)(F)C(F)(F)C(F)(F)C(F)(F)C(F)(F)F,outcome,[1],inactive
C=C(C)C(=O)OCCC(F)(F)C(F)(F)C(F)(F)C(F)(F)C(F)(F)C(F)(F)F,outcome,[1],inactive
same,outcome,[2],inactive
O=C1OC2(c3ccccc31)c1cc(Br)c(O)c(Br)c1Oc1c2cc(Br)c(O)c1Br,AC50,[3],42.2 µM (active)
CC1=C(/C=C/C(C)=C/C=C/C(C)=C/C(=O)O)C(C)(C)CCC1,outcome,[4],inactive
same,AC50,[5],1.74 µM (active)
same,outcome,[6],inactive
same,outcome,[7],inactive
same,outcome,[8],inactive
same,outcome,[9],inactive
same,outcome,[10],inactive
same,outcome,[11],inactive
same,outcome,[12],inactive
same,outcome,[13],inactive
same,outcome,[14],inactive
same,outcome,[15],inactive

# — PubChem BioAssay (EPA / NIEHS)
